# Bioassay records from PubChem BioAssay.
# Only a selection was taken, and hits are over-represented in it overall.
# HT1080 IDH1KD tx: toxicity to HT-1080 IDH1 knockdown cells (counter line); HT-1080 IDH1 knockdown viability, ATP luminescence, 48 h; Potency, µM (doses to about 46.1 µM), without a hit: at the top dose activity, negative = toxicity, usual class: cytotoxic; 2% of 360,000 active;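 also: potency is read from the fitted curve at half-maximal effect; 0% = DMSO wells and -100% = cell-free medium wells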
#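 After a 2 h attachment period, IDH1KD HT-1080 cells took pin-transferred compound for 48 h at 37 °C; ATP-based luminescence after 10 min room-temperature reagent incubation reported viability.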
# HT1080NT lethal: kills 2HG-producing HT-1080-NT fibrosarcoma cells; HT-1080-NT fibrosarcoma viability, CellTiter-Glo ATP luminescence, 48 h; Potency, µM (top dose mostly 46.1 µM), for the others: top-dose activity, negative = less viability, most hits filed as cytotoxic; 1.6% of 360,000 active;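 also: NT is the 2HG producing partner of a matched IDH1 knockdown line; potency is read from the fitted curve at half-maximal effect; 0% = DMSO-treated cells and -100% = media-only wells without cells; nearly all actives have a fitted effect of over 55% in size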
#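 Fibrosarcoma NT cells, 750 per well in 5% FBS RPMI, were exposed to compound for 48 hours. Viability: CellTiter-Glo luminescence.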
# DT40 TDP1 CPT: DT40-hTDP1 cell growth loss with CPT. chicken DT40 Tdp1-/-;hTDP1 cells + 20 nM CPT, ATP luminescence, 48 h. Potency, µM (highest dose often 46.2 µM), for inactives: top-dose activity change, negative = growth inhibition, actives largely listed as inhibitors. 12% of 420,000 active; also: potency is read from the fitted curve at half-maximal effect; nearly all actives have a fitted effect of over 55% in size
#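 Chicken DT40 Tdp1-/- cells complemented with human TDP1, 400 cells/well, exposed to compounds plus 20 nM camptothecin for at least 48 h at 37 C; viability read as ATP content by CellTiter-Glo luminescence.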
# TDP1 cell noCPT: qHTS for Inhibitors of human tyrosyl-DNA phosphodiesterase 1 (TDP1): qHTS in cells in absence of CPT. DT40 Tdp1-/- hTDP1 cells, no CPT, ATP luminescence, 48 h. AID 686978, 2013. Potency, µM (highest dose often 46.2 µM), without a hit: at the highest dose activity change, negative = growth inhibition, usual class: inhibitors. 15% of 420,000 active; also: potency is read from the fitted curve at half-maximal effect; nearly all actives have a fitted effect of over 55% in size
#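 Chicken DT40 Tdp1-/- cells stably complemented with human TDP1 were seeded at 400 cells/well with DMSO in place of 20 nM camptothecin. After compound pinning, cells grew at least 48 hr at 37 °C; viability read by CellTiter-Glo luminescence.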
# IL-1B inflam inh: inhibitors of inflammasome signaling (IL-1 beta secretion). THP-1 LPS/ATP IL-1B secretion, AlphaLISA, 16 h; stronger effect = lower value. activity change, % at 57.5 µM. 4.7% of 360,000 active. AID 743279; in the data active = activity change below about -50%; inconclusive = mostly about -30% to -49%
#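 THP-1 cells pretreated 1 hr with compounds (up to 57.5 uM final), then stimulated with LPS (250 ng/mL final) plus ATP (1.25 mM final); secreted IL-1B measured by AlphaLISA after 16 hr, decreased signal indicating inhibition.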
# 12-LOX inh: blocks human arachidonate 12S-lipoxygenase; 1.1% of 580,000 active; Potency, µM (top dose mostly 108 µM), inactives show at the top dose activity change, negative = inhibition, most hits filed as inhibitors; purified 12hLO, xylenol orange hydroperoxide absorbance; AID 1671190; also: potency is read from the fitted curve at half-maximal effect
# Target sequence (P18054 whole entry, looked up): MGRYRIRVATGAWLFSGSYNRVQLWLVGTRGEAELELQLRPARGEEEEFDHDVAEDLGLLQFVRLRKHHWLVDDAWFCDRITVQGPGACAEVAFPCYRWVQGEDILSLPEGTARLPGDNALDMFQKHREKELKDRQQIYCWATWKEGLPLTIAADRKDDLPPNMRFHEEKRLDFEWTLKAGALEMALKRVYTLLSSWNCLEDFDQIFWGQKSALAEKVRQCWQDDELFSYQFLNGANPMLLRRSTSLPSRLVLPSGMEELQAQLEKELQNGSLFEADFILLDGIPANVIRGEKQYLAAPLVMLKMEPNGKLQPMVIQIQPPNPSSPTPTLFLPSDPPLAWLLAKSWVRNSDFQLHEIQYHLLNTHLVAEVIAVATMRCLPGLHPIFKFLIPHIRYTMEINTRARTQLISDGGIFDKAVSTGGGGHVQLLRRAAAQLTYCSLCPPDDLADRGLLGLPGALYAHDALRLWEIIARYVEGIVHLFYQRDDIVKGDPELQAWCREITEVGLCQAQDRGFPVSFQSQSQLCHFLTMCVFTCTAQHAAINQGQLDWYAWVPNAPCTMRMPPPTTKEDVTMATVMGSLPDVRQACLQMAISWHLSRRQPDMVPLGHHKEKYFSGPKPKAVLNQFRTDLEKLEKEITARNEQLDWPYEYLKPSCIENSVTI
#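 Hydroperoxide product was detected by ferrous iron/xylenol orange as the 573 to 405 nm absorbance ratio. Arachidonic acid at 40 uM (final) was turned over for 30 min at room temperature by 150 nM human 12hLO, pH 7.0 Hepes buffer, after 15 min compound preincubation.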
# * hit, by the source's call; ? = inconclusive; . = no result shown; [ ] = dose if it differs, or a comment. Unless noted, calls follow the shape of the dose curve; as a rule, active = well fitted curve in the direction sought with a large enough effect; inconclusive = small, poorly fitted or top-dose-only effect, or another doubt; inactive = no such curve, though single readings can be large; an effect the other way counts as inactive or inconclusive. Unless noted, % is scaled to controls: 0 for no effect and ±100 for the full control effect.
SMILES,HT1080 IDH1KD tx,HT1080NT lethal,DT40 TDP1 CPT,TDP1 cell noCPT,IL-1B inflam inh,12-LOX inh
Cc1cccc(C)c1-n1nnnc1C(c1ccnc2ccccc12)N1CCN(CCN(C)C)CC1 (stereo not given),7%,-10%,?,?,3,9%
Cc1cccc(CC(C)NC(=O)c2oc3c(F)cccc3c2C)n1 (stereo not given),-13%,-6%,?,10µM*,-1,-5%
COc1cc2nc(N3CCCCC3)nc(NC3CCN(C)CC3)c2cc1OC,11µM*,20µM*,7.9µM*,7.9µM*,.,.
O=C(NCc1ccccc1Cl)[C@@H]1CCCN1S(=O)(=O)c1ccc(Cl)cc1,-5%,-1%,?,16µM*,-51*,-21%
COc1ccc2nc(N=NC3=C(O)CC(C)(C)CC3=O)sc2c1,?,-17%,5.2µM*,5.8µM*,141,-13%
COc1ccc(/C=C2\SC(=O)N(CC(=O)NNC(=O)c3ccccc3O)C2=O)cc1OC,?,-30%,-5%,?,-18,-12%
CS(=O)(=O)N1CCC[C@@]2(CCN(C(c3ccccc3)c3ccccc3)C2)C1,.,.,?,?,.,0%[57.4 µM]
N#CC1=C2N=C(N)c3ccccc3N2C2=C(C(=O)CCC2)C1c1ccc(Cl)cc1 (stereo not given),-14%,-2%,21µM*,16µM*,-5,284%
COc1ccc(/C=N\NC(=O)c2cc3c(ccc4ccccc43)o2)cc1O,4.6µM*,?,?,?,-5,-104%
CCc1nc(CN2CCCC(C(=O)Nc3ccc(-c4cccc(OC)c4)cc3)C2)c(C)[nH]1 (stereo not given),-25%,-17%,?,?,13,4%
Cc1cc(C)cc(-n2nnnc2SCC(=O)Nc2cccc(NC(=O)c3ccco3)c2)c1,-25%,-4%,?,?,-52*,-20%
CC(=O)Nc1ccc(S(=O)(=O)N(C)CC(=O)OCC(=O)N2CCCCCC2)cc1,9%,19%,-3%,1%,17,0%
COc1cccc(OCCCn2cc(/C=C3/C(=N)N4C=C(C)SC4=NC3=O)c3ccccc32)c1,?,?,8.2µM*,6.5µM*,8,?
Cc1ccc(C)c(N2CCN(CCCNC(=O)c3cnn(-c4cccc(Cl)c4)c3C3CCN(C(=O)OC(C)(C)C)CC3)CC2)c1,.,.,4.6µM*,5.8µM*,.,?
CCOC(=O)Cc1csc(NC(=O)c2ccc(C)o2)n1,1%,-7%,0%,-7%,7,-11%
Cc1cccnc1N1CCN(Cc2ccc(-n3cncn3)cc2)CC1,.,.,.,.,.,60%
CCO[C@H]1OC(C(=O)N2CCN(Cc3ccc4c(c3)OCO4)CC2)=C[C@@H](C2CCCCC2)[C@@H]1CCCO,-14%,-10%,15µM*,16µM*,5,-1%
Cc1cccnc1NC(=O)CN1C(=O)COc2ccc(Cl)cc21,8%,4%,9%,-8%,3,13µM*
Clc1ccc(-c2nnc(C34CC5CC(CC(C5)C3)C4)o2)cn1,22%,22%,?,29µM*,20,.
COCCNC(=O)C(c1ccc(C)o1)N(C(=O)c1snc(C(N)=O)c1N)c1ccc(C)c(C)c1 (stereo not given),-11%,10%,-26%,-26%,-1,-3%
COC(=O)C(C)N1C(=O)S/C(=C\c2cc(C)n(-c3ccccn3)c2C)C1=O (stereo not given),0%,5%,13µM*,?,5,?
Cc1cc2ccccn2c1C(=O)c1ccc(NN)c([N+](=O)[O-])c1,?,?,16µM*,?,?,?
Cc1ccccc1-c1cc(N2CCNCC2)ncn1,.,.,-9%,-5%,.,?
O=C(c1coc(COc2ccc(F)cc2)n1)N1CCC(c2ccc(F)cc2)C1 (stereo not given),.,.,.,.,.,-2%
COc1ccc(C(=O)C2CCCN(Cc3cn(C)nc3-c3ccccc3)C2)cc1F (stereo not given),-12%,-12%,?,26µM*,-15,-9%
SMILES,HT1080 IDH1KD tx,HT1080NT lethal,DT40 TDP1 CPT,TDP1 cell noCPT,IL-1B inflam inh,12-LOX inh
CCCCOc1ccc(CNn2c(C)nc3ccccc3c2=O)cc1,1%,9%,?,23µM*,-4,8%
CCN(CC)c1ccc(NC(=O)CN2C(=O)c3cccnc3Sc3ccccc32)c(C)c1,.,.,16µM*,13µM*,.,-5%
COc1ccc2[nH]c(C)c(CCNC(=S)Nc3cc(C)cc(C)c3)c2c1,-1%,2%,?,?,-13,?
COC(=O)[C@@]1(Cc2ccccc2)[C@H]2C(=O)N(C)C(=O)[C@H]2[C@H]2CN=C(SCc3ccc(C)cc3)N21,6%,2%,18µM*,16µM*,-8,-31%
CN1OC[C@@H]2CN(C(=O)C(C)(C)C)[C@H](c3ccc(-c4cc5ccccc5o4)cc3)C[C@@H]21,6%,3%,?,21µM*,0,-40%
COc1cc(C(=O)N(CCCN(C)C)c2nc3c(OC)cccc3s2)cc(OC)c1OC,.,.,?,21µM*,.,?
Cc1ccc(NC(=O)CSC2=C(C#N)C(c3ccco3)C3=C(CCCC3=O)N2)cc1 (stereo not given),4%,-2%,-24%,?,-52*,-28%
COc1ccc(N(C(=O)c2ccncc2)S(=O)(=O)c2ccc3c4c(cccc24)C(=O)N3C)cc1,-11%,-16%,18µM*,?,-14,17%
COc1ccc(-c2ncc(CN3CCC(CO)(Cc4cccc(OC)c4)CC3)cn2)cc1,?,-24%,?,?,3,1%
Cc1cccc(OCC(=O)Nc2ccccc2N2CCCCC2)c1,4%,5%,12µM*,?,7,?
COc1ccc(OC)c(S(=O)(=O)N2CCCC2C(=O)N2CCc3ccccc3C2)c1 (stereo not given),11%,2%,15µM*,23µM*,-8,-3%
COc1ccc(/C=C2/CCn3c2nc2cc(Cl)ccc2c3=O)cc1O,.,.,.,.,.,1.8µM*
CN(C)c1ccc(-c2n[nH]c(=S)n2-c2ccccc2)cc1,-4%,0%,1%,-16%,12,?
O=C(Cn1nnc(-c2ccc(F)cc2)n1)N(Cc1cccs1)c1ccc2c(c1)OCCO2,.,.,.,.,.,23%
Cc1ccc(-c2nn(C)c(=O)c3c2CCCC3)cc1S(=O)(=O)N1CCCCC1,.,.,.,.,.,25%
Fc1cc(F)nc(NCc2ccccc2)n1,0%,0%,13%,14%,14,11%
Cc1ccc(-n2c(SCc3ccc(C#N)cc3)nnc2N2CCCC2)cc1,.,.,.,.,.,10%
